Measurements: ChEMBL document CHEMBL4513216, “Probing the Open Global Health Chemical Diversity Library for Multistage-Active Starting Points for Next-Generation Antimalarials” (ACS Infect Dis, 2020)
Out of some 69,000 compounds screened, about 8,600 (12%) showed an effect of 50% or more. For the sample, strong results were picked, then their nearest neighbours and some compounds at random.

The compounds below were run on Plasmodium berghei (assay: Screen against P. berghei liver stage (PbLuc), transformed with Luciferase, at 10uM). Settings: tested at 10 uM.
Format: functional, HepG2

Structure (SMILES)	INHIBITION [%]
O=C(c1ccc(Cn2cc(Br)cn2)cc1)N1CCCC1	53.5
C[C@@H]1CN(C(=O)NC2CC2)C[C@]12CCN(c1ccsc1)C2=O	17.1
Cc1ncsc1CCC(=O)NCc1csc(N2CCCC2)n1	-20.8
CN1CCOC(C)(C(=O)N2CCN(C3CCCC3)CC2)C1 (stereo not drawn)	32.8
CCN(CC)c1ccc2ccc(C(=O)O)cn12	39.3
CN(C)S(=O)(=O)N1CCC(C)(c2ncc(C(N)=O)s2)CC1	-7.66
CC(C)n1nnnc1-c1ccc(NC(=O)C(C)(C)C#N)cc1F	6.09
CNS(=O)(=O)CCCN(C)Cc1cc(C)ccc1OC	59.1
CCc1cnc(CCNC(=O)N2CCCC(c3ncc[nH]3)C2)s1 (stereo not drawn)	52.6
CCn1c(CC2CCN(S(=O)(=O)N3CCCCC3)CC2)nn(C)c1=O	0.546
Cc1nnc2ccc(N3CCC4(CCOC4)C3)nn12 (stereo not drawn)	9
CCC(C(=O)N1CCN(C(=O)N2CCOCC2)CC1)n1cccn1 (stereo not drawn)	33
CCc1ncc(CN2CCCC3(CCC(=O)N(CCC(C)C)C3)C2)cn1 (stereo not drawn)	0.818
O=C(C1CC1)N1CCc2ccccc2C12CCNCC2	55.4
COc1cccc2c1ccn2CCNC(C)=O	21
CN(C)CCN(Cc1ccsc1)C(=O)C1=NNC(=O)CC1	49
Cc1nc(COC[C@H]2CCC[C@@]23CN(C(C)C)CCO3)cs1	12.4
Cc1cc(C(=O)N2CCC3(CC2)C(=O)N(C)CCN3CC2CC2)c(C)o1	4.98
CN(C(=O)c1ccc(Cl)cc1)C1CCN(c2ccccn2)CC1	3.73
N#Cc1cn[nH]c1NCc1cc(I)cc(I)c1O	19.7
CCCc1cc(=O)[nH]c(-c2ccccc2CN(C)CCC(C)C)n1	36.6
C[C@@H]1CN(S(C)(=O)=O)C[C@]12CCN(Cc1cccnc1)C2=O	-28.2
Cn1cc(C2CCCN2C(=O)Cn2ccc3ccccc32)cn1 (stereo not drawn)	23.1
CNc1nc2c(s1)C(=O)CN(C(=O)[C@@H](N)Cc1cccc(OC)c1)C2	45.6
Cc1noc(C)c1CSC1CCCN(c2cnn(C)c2)C1=O (stereo not drawn)	-41.9
Cc1cnc(NCc2csc(C(C)C)n2)nc1-c1cnn(C)c1	58.5

Structure (SMILES)	INHIBITION [%]
COc1ccccc1OCC(=O)NS(=O)(=O)c1cc(F)ccc1F	5.14
Cc1ccc(NC(=O)Nc2cnc(N3CCN(C)CC3)nc2)cc1	37.4
CN1[C@H](CO)C[C@H](CNCc2ccc(Cl)c(F)c2)[C@@H]1c1ccccc1F	53.5
COc1cccc(-c2cc(C(=O)NCCn3nc(C)nc3C)[nH]n2)c1	-13.6
CC(C)(C)c1nnc(CNc2cc(F)ccc2OCC2CCCO2)o1 (stereo not drawn)	35.5
O=C(c1ccncn1)N1CCC[C@]2(C[C@@H](OCC3CC3)CO2)C1	42.7
O=C(c1cnco1)N1C[C@@H](O)[C@H](Oc2cccc(F)c2)C1	5.11
O=C(c1cc(Br)c[nH]1)N1CCN(Cc2ccco2)CC1	55.4
CC(=O)NCC(=O)N1CCOC(c2cccc(N)n2)C1 (stereo not drawn)	-24.4
CN1C[C@@H]2COC[C@]2(C(=O)NCCc2cccs2)C1	34.6
CN1CCCCCC1C(=O)N1CCN(c2ccccc2C#N)CC1 (stereo not drawn)	62.4
CN(C)CC1CSCCCN1C(=O)c1ccsc1 (stereo not drawn)	-26.3
CC(C)c1nn(C)c(N(C)C)c1CNC1CCN(C2CC2)CC1	12.8
CCCc1nnc(N[C@H](C)c2ccc(OC)cc2)o1	52.8
Cc1cc(C)n(CC2CCCN2Cc2ncc(C(C)(C)C)o2)n1 (stereo not drawn)	-25.6
CC(C)c1cc(C(=O)NCCCN(C)C)nc(N2CCCC2)n1	52.4
CCc1noc(C(C)Sc2nnc(C3CC3)n2CC(N)=O)n1 (stereo not drawn)	29
Cc1cccc(NC(=O)c2cncc(C3CCNCC3)n2)n1	15.5
O=C(Nc1ccc(CC(=O)N2CCSCC2)cc1)NC1CC1	53.8
Cn1ccc(C(=O)N2CCN(c3nccs3)CC2)cc1=O	28.8
CCN(CC)C(=O)[C@@H]1C[C@@H](n2cc(-c3ccccn3)nn2)CN1	85.4
O=C(c1ccc(-c2cccs2)cc1F)N1CCN(CCO)CC1	38.7
Cc1nn(CC(O)CN2CCc3ccccc3C2)c(=O)c(C#N)c1C (stereo not drawn)	-1.75
O=S1(=O)CCC(CNS(=O)(=O)N2CCc3ccccc3C2)C1 (stereo not drawn)	52.2
CCC(CC)c1cc(CNC(=O)N2CCCC(c3ncc[nH]3)C2)on1 (stereo not drawn)	-1.79
CCn1cc(CN2CCN(CC(O)c3ccc(C)cc3C)CC2)c(C)n1 (stereo not drawn)	28

Structure (SMILES)	INHIBITION [%]
CCCNC(=O)c1cccc(CNCc2csc(C(C)(C)C)n2)c1	77.4
CN(Cc1ccco1)C(=O)CN1CCOC(Cn2cncn2)C1 (stereo not drawn)	-0.219
Cc1csc(C(Cc2cccs2)NCc2cc3c(cc2C)OCO3)n1 (stereo not drawn)	45.45
CCN1C[C@H]2[C@@H](C1)N(S(=O)(=O)c1cccnc1)CC[C@H]2OC	59.1
Cc1cncc(C2CCCN2CCO)n1 (stereo not drawn)	0.696
COc1ccc(S(=O)(=O)NCc2cccnc2N(C)C)cc1	21.5
Cc1ccc(Cc2cnc(NC(=O)C3CNC(=O)N3)s2)cc1F (stereo not drawn)	55.5
CC(c1ccccc1Cl)N(C)Cc1nc2c(cnn2C)c(=O)[nH]1 (stereo not drawn)	16.165
Cc1ccc(NC2COC3(CCN(Cc4ccn(C)n4)CC3)C2)nn1 (stereo not drawn)	-4.99
COc1cccc(CCC2CCCN(C(=O)c3ccccn3)C2)c1 (stereo not drawn)	43.7
Fc1ccc(-c2cnc(CN3CCOC(Cn4cccn4)C3)o2)cc1 (stereo not drawn)	-21.8
O=C(C[C@@H]1COC[C@H]2CN(C(=O)c3ccccn3)C[C@@H]12)N1CCCC1	6.72
Fc1ccc(CN2CCCCC2Cn2cncn2)c2ncccc12 (stereo not drawn)	21.6
COc1ncccc1CNC(=O)N(Cc1ccc(F)cc1F)C1CC1	48.2
COCC(O)CN1CCC(NC(=O)c2ccccc2Cl)CC1 (stereo not drawn)	19.6
O=C(c1cc(F)cc(Cl)c1)N1C[C@H]2CC[C@@H](C1)N(Cc1ccccc1)C2	-31.3
O=C(Nc1nnc(N2CCCCC2)[nH]1)c1cccs1	-20.6
O=C(Cn1ccc2ccc(Br)cc21)NC[C@@H]1CCCN2CCCC[C@H]12	37.1
CN(C)c1nc2c(c(N3CCc4ccccc4C3)n1)CCNC2	66.7
CC(C)CCn1c(=O)[nH]c2cn(-c3ccc(F)cc3)c(=O)n21	-15
CCOc1ccc(CNCc2cccnc2N(C)C)cc1	39.7
CC(C)C[C@H](NC(=O)N1CCC(Cc2ccccc2)CC1)C(=O)O	43.4
COc1ccc2cc(C3CN(C(=O)C4CCOCC4)CCO3)ccc2c1 (stereo not drawn)	66.8
c1cc(-c2cnc(C3CCNCC3)cn2)n[nH]1	38.7
CC[C@@H](C)[C@H](NC(=O)Cn1ccc2c(Cl)cccc21)C(=O)O	-19.7
CN(Cc1ccsc1)C(=O)c1cc2c([nH]c1=O)CCC2	-9.6

Structure (SMILES)	INHIBITION [%]
COCCN(CCOC)C(=O)c1cnn(C)c1-n1c(C)ccc1C	42.1
CN1CCc2nnc(C3CCCN3S(=O)(=O)c3ccc(F)cc3)n2CC1 (stereo not drawn)	-9.08
NC(=O)c1ccc(OCC(=O)NS(=O)(=O)c2ccc3c(c2)CCC3)cc1	15.533
CC(NC(=O)c1cccs1)(C(N)=O)c1cccc(C(F)(F)F)c1 (stereo not drawn)	62
CCc1nc(C)sc1CN1CC[C@@](O)(C2CCOCC2)[C@H](C)C1	-10.9
COc1ccc(CN(C)Cc2ccnc(C3CCCO3)n2)cc1 (stereo not drawn)	21.95
COc1cc(F)c(NC(=O)N(C)CCNC(=O)N(C)C)cc1F	36.3
Cn1cc(CCC(=O)N2C[C@@H]3CC[C@H]2CN(Cc2cccnc2)C3)cn1	40.2
CCOC(C)c1noc(CN2CCN(CC3CCCC3)CC2)n1 (stereo not drawn)	28
O=S(=O)(NC1CCCCC12OCCO2)c1cc(F)cc(F)c1 (stereo not drawn)	6.83
O=C(Nc1nc2c(s1)CN(S(=O)(=O)C1CC1)CC2)c1ccccn1	39.3
CC(C)CN1CCn2c(COCc3cccnc3)nnc2C1	-29.3
CN(C)[C@@H]1CN(C(=O)c2ccc(C#N)cc2)[C@@H]2CCCO[C@H]12	-73.3
CC(NCc1ccc(OCC(N)=O)cc1)c1ccc(Cl)c(Cl)c1 (stereo not drawn)	-6.91
CCOc1ccccc1CC(=O)N1CCCC(c2ncc[nH]2)C1 (stereo not drawn)	19.7
COc1ccc(-n2nc(C(C)=O)c(C(C)=O)c2C)cc1Cl	-7.27
CC(Nc1nc2c(cnn2C)c(=O)[nH]1)c1ccc(F)cc1 (stereo not drawn)	23.1
Cc1nc(C(C)C)sc1C(=O)NCCn1nc2ccccn2c1=O	-22.5
COc1cccc(C2CCCN2CCCNS(C)(=O)=O)c1 (stereo not drawn)	15.3
Cc1noc(C2CCC3(CCN(C(=O)c4cnccn4)CC3)O2)n1 (stereo not drawn)	-4.32
CCOC(=O)C1(Cc2ccc(Cl)cc2)CCN(Cc2ncc[nH]2)CC1	82.1
Cc1cccc(-c2noc(CNC(C)Cn3cc(C)cn3)n2)c1 (stereo not drawn)	25.4
Cn1cc(C2COC3(CCN(C(=O)c4cccc(O)c4)CC3)C2)cn1 (stereo not drawn)	32.2
O=C1NC(c2cnc(C3CCC3)s2)Nc2ncccc21 (stereo not drawn)	-44.2
Cc1cc(NCc2ccccc2CN2CCCCC2)n2ncnc2n1	54.4
